# Assay results reported in PubChem BioAssay (NCATS).
# For some assays here: Measured potencies and affinities stand elsewhere. Calls of active or inactive are those of the source.
# Columns and labels:
# [1] = Ebola virus entry assay, blue channel fluorescence
# [2] = Ebola virus entry assay, ratio channel
# [3] = Ebola virus entry assay, green channel fluorescence
# [4] = Ebola virus entry assay, reporter ratio channel; AC50: Channel type: primary unless noted; outcome: Channel type: primary unless noted
# [5] = Ebola virus entry assay, ratio channel readout
# [6] = Ebola virus entry cell assay, ratio channel
# [7] = Ebola virus entry assay, blue channel fluorescence; remark: listed apart in the source
# [8] = Ebola virus entry assay, blue channel (ratio component)
# [9] = Ebola virus entry reporter assay, green channel fluorescence
# [10] = Ebola virus entry assay, green fluorescence channel
structure (smiles),measurement,setting,value
C[C@@H]1O[C@@H](O[C@H]2C[C@@H](O)[C@]3(CO)[C@H]4[C@H](O)C[C@]5(C)[C@@H](C6=CC(=O)OC6)CC[C@]5(O)[C@@H]4CC[C@]3(O)C2)[C@H](O)[C@H](O)[C@H]1O,AC50,[1],8.91 µM (active)
same,AC50,[2],0.708 µM (active)
same,outcome,[3],inactive
same,AC50,[4],0.708 µM (active)
CC(C)=CCOc1c2occc2cc2ccc(=O)oc12,AC50,[1],25.1 µM (active)
same,outcome,[2],inactive
same,outcome,[3],inactive
same,AC50,[4],25.1 µM (active)
Cc1nc(N)nc(N)c1-c1ccc(Cl)c(Cl)c1,AC50,[1],12.6 µM (active)
same,AC50,[2],28.2 µM (active)
same,outcome,[3],inactive
same,AC50,[4],28.2 µM (active)
CNCCC(Oc1ccc(C(F)(F)F)cc1)c1ccccc1 (configuration not stated),outcome,[5],inactive
same,AC50,[1],8.91 µM (active)
same,AC50,[2],3.55 µM (active)
same,AC50,[4],3.55 µM (active)
same,AC50,[6],12.6 µM (active)
CCOC(=O)[C@H](CCc1ccccc1)N[C@@H](C)C(=O)N1[C@H](C(=O)O)C[C@@H]2CCC[C@@H]21,outcome,[5],inactive
same,outcome,[2],inactive
same,outcome,[3],inactive
same,outcome,[7],inactive
same,outcome,[4],inactive
same,outcome,[8],inactive
same,outcome,[9],inactive
same,outcome,[6],inactive
Cc1ccc2c(n1)Oc1ccc(C(C)C(=O)OCC(=O)N(C)C)cc1C2 (configuration not stated),outcome,[1],inactive
same,outcome,[2],inactive
same,outcome,[3],inactive
same,outcome,[4],inactive
Cc1ccc(S(=O)(=O)N[C@@H](CCCCN)C(=O)CCl)cc1,AC50,[1],14.1 µM (active)
same,outcome,[2],inactive
same,outcome,[3],inactive
same,AC50,[4],28.2 µM (active)
CC(C)NCC(O)COc1cccc2[nH]ccc12 (configuration not stated),outcome,[5],inactive
same,AC50,[1],39.8 µM (active)
same,outcome,[2],inactive
same,outcome,[3],inactive
same,outcome,[7],inactive
same,AC50,[4],39.8 µM (active)
same,outcome,[6],inactive
Oc1cccc2cccnc12,outcome,[1],inactive
same,outcome,[2],inactive
same,outcome,[3],inactive
same,outcome,[4],inactive
CC1=NS(=O)(=O)c2cc(Cl)ccc2N1,outcome,[10],inactive
same,outcome,[2],inactive
same,outcome,[3],inactive
same,outcome,[7],inactive
same,outcome,[4],inactive
same,outcome,[8],inactive
same,outcome,[9],inactive
same,outcome,[6],inactive
NCCc1cc(O)c(O)cc1O,AC50,[1],25.1 µM (active)
same,outcome,[2],inactive
same,outcome,[3],inactive
same,AC50,[4],39.8 µM (active)
CC[C@@H](CO)NC(=O)[C@@H]1C=C2c3cccc4[nH]cc(c34)C[C@H]2N(C)C1,AC50,[1],7.94 µM (active)
same,AC50,[2],10 µM (active)
same,outcome,[3],inactive
same,AC50,[4],10 µM (active)
COc1ccccc1N1CCNCC1,outcome,[1],inactive
same,outcome,[2],inactive
same,outcome,[3],inactive
same,outcome,[4],inactive
Cc1ccccc1C(=O)Nc1ccc(C(=O)N2CCCC(O)c3cc(Cl)ccc32)c(C)c1 (configuration not stated),outcome,[5],inactive
same,AC50,[1],25.1 µM (active)
same,AC50,[2],25.1 µM (active)
same,AC50,[4],25.1 µM (active)
same,outcome,[9],inactive
same,outcome,[6],inactive
CCCN1CCC[C@@H]2Cc3[nH]ncc3C[C@H]21,outcome,[1],inactive
same,outcome,[2],inactive
same,outcome,[3],inactive
same,outcome,[4],inactive
same,outcome,[8],inactive
O=C1C(=O)c2ccccc2C(O)=C1C1CCC(c2ccc(Cl)cc2)CC1 (configuration not stated),outcome,[10],inactive
same,outcome,[3],inactive
same,outcome,[7],inactive
same,outcome,[4],inactive
same,outcome,[8],inactive
same,outcome,[6],inactive
CCN1/C(=C/C=C/c2sc3ccccc3[n+]2CC)Sc2ccccc21,outcome,[1],inactive
same,outcome,[2],inactive
same,outcome,[3],inactive
same,outcome,[4],inactive
Cn1ccc2cc3c(cc21)CCN3C(=O)Nc1cccnc1,outcome,[1],inactive
same,outcome,[2],inactive
same,outcome,[3],inactive
same,outcome,[4],inactive
same,outcome,[8],inactive
N#CC(C#N)=Cc1ccc(O)c(O)c1,outcome,[1],inactive
same,outcome,[2],inactive
same,outcome,[3],inactive
same,outcome,[4],inactive
same,outcome,[8],inactive
CC[C@@H](CO)NC(=O)[C@@H]1C=C2c3cccc4c3c(cn4C)C[C@H]2N(C)C1,outcome,[5],inactive
same,outcome,[2],inactive
same,outcome,[3],inactive
same,outcome,[7],inactive
same,outcome,[4],inactive
same,outcome,[6],inactive
COc1ccc(OC)c(C(O)CNC(=O)CN)c1 (configuration not stated),outcome,[5],inactive
same,outcome,[1],inactive
same,outcome,[3],inactive
same,outcome,[7],inactive
same,outcome,[4],inactive
same,outcome,[8],inactive
same,outcome,[6],inactive
NC(=O)c1cn(Cc2c(F)cccc2F)nn1,outcome,[5],inactive
same,outcome,[1],inactive
same,outcome,[3],inactive
same,outcome,[7],inactive
same,outcome,[4],inactive
same,outcome,[8],inactive
same,outcome,[9],inactive
same,outcome,[6],inactive
c1ccc(C2CC2)c(OCC2=NCCN2)c1,AC50,[1],39.8 µM (active)
same,outcome,[2],inactive
same,outcome,[3],inactive
same,AC50,[4],39.8 µM (active)
CC(=O)[C@H]1CC[C@H]2[C@@H]3CC[C@H]4C[C@H](O)CC[C@]4(C)[C@H]3C(=O)C[C@]12C,outcome,[1],inactive
same,outcome,[2],inactive
same,outcome,[3],inactive
same,outcome,[4],inactive
same,outcome,[8],inactive
CC(=O)[C@H]1CC[C@H]2[C@@H]3CC[C@H]4C[C@](C)(O)CC[C@]4(C)[C@H]3CC[C@]12C,outcome,[1],inactive
same,outcome,[2],inactive
same,outcome,[3],inactive
same,outcome,[4],inactive
same,outcome,[8],inactive
Cn1cc(C2=C(c3cn(C4CCN(Cc5ccccn5)CC4)c4ccccc34)C(=O)NC2=O)c2ccccc21,outcome,[1],inactive
same,outcome,[2],inactive
same,outcome,[3],inactive
same,outcome,[4],inactive
CCN(CC)CCOC(=O)C(O)(c1ccccc1)c1ccccc1,outcome,[1],inactive
same,outcome,[2],inactive
same,outcome,[3],inactive
same,outcome,[4],inactive
same,outcome,[8],inactive
CC(=O)Nc1cc([As](=O)(O)O)ccc1O,outcome,[1],inactive
same,outcome,[2],inactive
same,outcome,[3],inactive
same,outcome,[4],inactive
same,outcome,[8],inactive
Clc1ccc(CCC(Cn2ccnc2)Sc2c(Cl)cccc2Cl)cc1 (configuration not stated),AC50,[1],25.1 µM (active)
same,AC50,[2],22.4 µM (active)
same,outcome,[3],inactive
same,AC50,[4],22.4 µM (active)
O=[N+]([O-])c1ccc(O)c2ncccc12,AC50,[1],31.6 µM (active)
same,AC50,[2],28.2 µM (active)
same,outcome,[3],inactive
same,AC50,[4],28.2 µM (active)
COc1ccccc1OCCNCC(O)COc1cccc2[nH]c3ccccc3c12 (configuration not stated),outcome,[5],inactive
same,AC50,[2],2.24 µM (active)
same,AC50,[4],2.24 µM (active)
same,AC50,[6],10 µM (active)
O=c1[nH]cc(F)c(=O)[nH]1,outcome,[10],inactive
same,outcome,[2],inactive
same,outcome,[3],inactive
same,outcome,[7],inactive
same,outcome,[4],inactive
same,outcome,[8],inactive
same,outcome,[6],inactive
Cc1cccc(C)c1NC(=O)CN1CCCC1=O,outcome,[1],inactive
same,outcome,[2],inactive
same,outcome,[3],inactive
same,outcome,[4],inactive
CCCC1CCCCN1 (configuration not stated),outcome,[1],inactive
same,outcome,[2],inactive
same,outcome,[3],inactive
same,outcome,[4],inactive
same,outcome,[8],inactive
CC/C=C(\C(=O)N[C@@H]1C(=O)N2C(C(=O)OCOC(=O)C(C)(C)C)=C(COC(N)=O)CS[C@H]12)c1csc(N)n1,outcome,[1],inactive
same,outcome,[2],inactive
same,outcome,[3],inactive
same,outcome,[4],inactive
same,outcome,[8],inactive
CC(C)=CC1C(C(=O)OCc2cccc(Oc3ccccc3)c2)C1(C)C (configuration not stated),outcome,[1],inactive
same,outcome,[2],inactive
same,outcome,[3],inactive
same,outcome,[4],inactive
same,outcome,[8],inactive
O=C(NC(O)C(Cl)(Cl)Cl)NC(O)C(Cl)(Cl)Cl (configuration not stated),outcome,[1],inactive
same,outcome,[2],inactive
same,outcome,[3],inactive
same,outcome,[4],inactive
same,outcome,[8],inactive
CCCCOCCOCCOCc1cc2c(cc1CCC)OCO2,outcome,[1],inactive
same,outcome,[2],inactive
same,outcome,[3],inactive
same,outcome,[4],inactive
same,outcome,[8],inactive
Cn1cnc2c(F)c(Nc3ccc(Br)cc3Cl)c(C(=O)NOCCO)cc21,outcome,[1],inactive
same,outcome,[2],inactive
same,outcome,[3],inactive
same,outcome,[4],inactive
same,outcome,[8],inactive
CC(C)NCC(O)c1ccccc1Cl (configuration not stated),outcome,[1],inactive
same,outcome,[2],inactive
same,outcome,[3],inactive
same,outcome,[4],inactive
same,outcome,[8],inactive
C[C@@H]1CC(=O)NN=C1c1ccc(NN=C(C#N)C#N)cc1,outcome,[1],inactive
same,outcome,[2],inactive
same,outcome,[3],inactive
same,outcome,[4],inactive
same,outcome,[8],inactive
O=[N+]([O-])c1cc([As](=O)(O)O)ccc1O,outcome,[1],inactive
same,outcome,[2],inactive
same,outcome,[3],inactive
same,outcome,[4],inactive
same,outcome,[8],inactive
CN1CC(=O)N/C1=N/C(=O)Nc1cccc(Cl)c1,outcome,[1],inactive
same,outcome,[2],inactive
same,outcome,[3],inactive
same,outcome,[4],inactive
same,outcome,[8],inactive
CCN(CC)C(=O)N[C@@H]1C=C2c3cccc4[nH]cc(c34)C[C@@H]2N(C)C1,outcome,[1],inactive
same,outcome,[2],inactive
same,outcome,[3],inactive
same,AC50,[4],31.6 µM (active)
same,outcome,[8],inactive
NP(N)(=O)NC(=O)c1ccc(F)cc1,outcome,[1],inactive
same,outcome,[2],inactive
same,outcome,[3],inactive
same,outcome,[4],inactive
same,outcome,[8],inactive
c1ccc2c(c1)OCC(C1=NCCN1)O2 (configuration not stated),outcome,[1],inactive
same,outcome,[2],inactive
same,outcome,[3],inactive
same,AC50,[4],35.5 µM (active)
same,outcome,[8],inactive
N[C@@H](Cc1ccc(Oc2cc(I)c(O)c(I)c2)c(I)c1)C(=O)O,outcome,[1],inactive
same,outcome,[2],inactive
same,outcome,[3],inactive
same,outcome,[4],inactive
same,outcome,[8],inactive
NC(=O)N/N=C/c1ccc([N+](=O)[O-])o1,outcome,[1],inactive
same,outcome,[2],inactive
same,outcome,[3],inactive
same,outcome,[4],inactive
same,outcome,[8],inactive
